{"source": "paper PMC5540273", "about": "(PLoS ONE, 2017);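 note: kd values determined as follow-up on hits from a single-replicate KINOMEscan panel screen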", "key": {"MRCKB": {"test_system": "T1, MRCKB", "T1 construct": "gene CDC42BPB"}, "MST1": {"test_system": "T2, MST1", "T2 construct": "gene STK4"}, "MST3": {"test_system": "T3, MST3", "T3 construct": "gene STK24"}, "NDR1": {"test_system": "T4, NDR1", "T4 construct": "gene STK38"}}, "data": [{"smiles": "Cc1cccc(-c2nc(C)cc(Nc3ccncc3)n2)n1", "note": "[GSK257997]", "values": [{"measurement": "Kd", "setting": "MRCKB", "result": 0.58, "unit": "µM"}]}, {"smiles": "COc1ccc2nc(-c3cccc(C)n3)nc(Nc3ccncc3)c2c1", "note": "[GSK204919]", "values": [{"measurement": "Kd", "setting": "MRCKB", "result": 0.52, "unit": "µM"}]}, {"smiles": "Fc1cc(Cl)ccc1Nc1ccnc2cc(I)ccc12", "note": "[GW551191]", "values": [{"measurement": "Kd", "setting": "MST1R", "result": "> 10", "unit": "µM"}]}, {"smiles": "Nc1ncnc2[nH]c(-c3ccccc3)nc12", "note": "[AH5015]", "values": [{"measurement": "Kd", "setting": "MST1", "result": "> 10", "unit": "µM"}, {"measurement": "Kd", "setting": "PAK3", "result": "> 10", "unit": "µM"}]}, {"smiles": "O=C1NC(=O)C(N2CCc3ccccc32)=C1c1ccccc1Cl", "note": "[SB-373598]", "values": [{"measurement": "Kd", "setting": "MST1", "result": "> 10", "unit": "µM"}, {"measurement": "Kd", "setting": "PAK3", "result": "> 10", "unit": "µM"}]}, {"smiles": "CS(=O)(=O)c1ccc(-c2c(-c3ncn[nH]3)sc(N3CCOCC3)c2C#N)cc1", "values": [{"measurement": "Kd", "setting": "MST3", "result": "> 10", "unit": "µM"}]}, {"smiles": "CSc1nn2c(=O)cc(N3CCOCC3)nc2n1Cc1cccc(C(F)(F)F)c1C", "note": "[GSK2363608]", "values": [{"measurement": "Kd", "setting": "MST4", "result": "> 10", "unit": "µM"}, {"measurement": "Kd", "setting": "NEK2", "result": "> 10", "unit": "µM"}]}, {"smiles": "COc1cc2ncn(-c3cc(OCC4CCCO4)c(C(N)=O)s3)c2cc1OC", "note": "(stereo not drawn) [GSK204607]", "values": [{"measurement": "Kd", "setting": "MYLK4", "result": 0.5, "unit": "µM"}]}, {"smiles": "Cc1ccc(NC(=O)Nc2cccc(Cl)c2)cc1-c1ccc(C(=O)Nc2ccncc2)cc1", "note": "[GSK1398468]", "values": [{"measurement": "Kd", "setting": "MYO3A", "result": "> 10", "unit": "µM"}]}, {"smiles": "CC(C)(C)c1ccc(C(=O)Nc2cn3cc(Cl)ccc3n2)cc1", "values": [{"measurement": "Kd", "setting": "NDR1", "result": "> 10", "unit": "µM"}]}, {"smiles": "NC(=O)c1nnc2ccccc2c1N", "values": [{"measurement": "Kd", "setting": "NEK10", "result": 0.43, "unit": "µM"}]}, {"smiles": "CCCc1ccc(S(=O)(=O)NC2CCN(c3ccnc(Nc4ccc(F)cc4)n3)C2)cc1", "note": "(stereo not drawn) [GSK1379715]", "values": [{"measurement": "Kd", "setting": "NEK1", "result": "> 10", "unit": "µM"}]}, {"smiles": "CCn1c(-c2ccccn2)nc2cnccc21", "note": "[SB-736398]", "values": [{"measurement": "Kd", "setting": "NEK1", "result": "> 10", "unit": "µM"}]}, {"smiles": "O=C(O)COc1ncnc2cc(-c3ccc4[nH]ncc4c3)sc12", "values": [{"measurement": "Kd", "setting": "NEK3", "result": 0.21, "unit": "µM"}]}, {"smiles": "Cn1ccc2ncnc(Oc3ccc(Nc4nc5ccccc5[nH]4)cc3)c21", "values": [{"measurement": "Kd", "setting": "NEK4", "result": "> 10", "unit": "µM"}]}, {"smiles": "COc1cc(Nc2nccc(N3CCC(NC(=O)Nc4cc(C)ccc4C)C3)n2)cc(OC)c1OC", "note": "(stereo not drawn) [GSK1379762]", "values": [{"measurement": "Kd", "setting": "NEK5", "result": 2.3, "unit": "µM"}]}, {"smiles": "COc1ccc(CNC(=O)NC2CCN(c3ccnc(Nc4cc(OC)c(OC)c(OC)c4)n3)C2)cc1", "note": "(stereo not drawn) [GSK1379748]", "values": [{"measurement": "Kd", "setting": "NEK5", "result": 0.73, "unit": "µM"}]}, {"smiles": "CS(=O)(=O)c1ccc(-c2nc3n(c2-c2ccncc2)CCC3)cc1", "note": "[SKF-105942]", "values": [{"measurement": "Kd", "setting": "PAK6", "result": "> 10", "unit": "µM"}]}]}
